In PubChem BioAssay:

What was measured:
[1] = test system: Human papillomavirus type 1a protein E7 (residues 44-93); assay: small molecules binding HPV E7 44-93 – biochemical, small-molecule microarray, residues 44-93, 635 nm fluorescence, primary screen (AID 1108); details: fluorescence 635 nm, higher = more signal;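 also: E7 fragment applied at 1 µg/mL in TBST for 1 h at 4 C; score combines spot fluorescence with its signal to noise ratio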
[2] = hepatitis C replication reporter changes, two-sided – Huh7 cells, luciferase reporter, HCV replication inhibitor project, primary screen (AID 1109); details: Huh7 HCV replicon luciferase reporter, 48 h; higher = more signal;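 also: huh7 hepatoma cells harbouring a luciferase neomycin HCV replicon reporter; luciferase luminescence as measure of HCV replicon replication; test concentration not given here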
[3] = target: Left-right determination factor 2 (Homo sapiens) (UniProt O00292); assay: small molecules binding LEFTY2 protein – biochemical, small-molecule microarray, 635 nm fluorescence scan, primary screen (AID 1110); details: higher = more signal
[4] = target: Calmodulin-1 (Homo sapiens) (UniProt P0DP23); assay: small molecules binding calmodulin-1 with EGTA – biochemical, small-molecule microarray, Cy5-labelled CALM1, profiling panel (AID 1111); details: Cy5-CALM1 binding fluorescence, higher = more signal;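 also: labelled calmodulin applied in Tris saline Tween buffer holding calcium plus EGTA and DTT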
[5] = target: Calmodulin-1 (Homo sapiens) (UniProt P0DP23); assay: small molecules binding Ca-loaded calmodulin-1 – biochemical, small-molecule microarray, Cy5-labelled CALM1, plus calcium, artefact control for SMM control-protein annotation, profiling panel (AID 1112); details: Cy5-CALM1 binding fluorescence, higher = more signal;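 also: score merges spot fluorescence with signal to noise from triplicate slides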
[6] = probe aWnt5a binding to arrayed compounds – biochemical, biotinylated probe, 635/667 nm fluorescence, primary screen (AID 1113); details: small-molecule microarray, higher = more signal;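 also: score merges 667 nm fluorescence intensity with signal-to-noise per printed feature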
[7] = probe aShh binding to arrayed compounds – biochemical, biotinylated probe, 635/667 nm fluorescence, primary screen (AID 1114); details: small-molecule microarray, higher = more signal;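 also: probe is biotin-labelled aShh protein from a stem cell growth factor screen; measures binding of labelled protein to compounds printed on the slide; score merges feature fluorescence at 667 nm with signal-to-noise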
[8] = probe aNog binding to arrayed compounds – biochemical, biotinylated probe, 635/667 nm fluorescence, primary screen (AID 1115); details: small-molecule microarray, higher = more signal;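 also: probe is biotinylated aNog protein used at 0.15 µg/mL for 1 h at 4 C; z-score combines 667 nm fluorescence of each spot with its signal to noise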
[9] = target: Torsin-1A-interacting protein 1 (Homo sapiens) (UniProt Q5JTV8); assay: compound microarray binding of lysate hLAP1 – cell lysate, small-molecule microarray, COS7 lysate, 635/667 nm fluorescence, primary screen (AID 1116); details: 635 nm fluorescence, higher = more signal
[10] = target: Alpha-bungarotoxin (Bungarus multicinctus) (UniProt P60615); assay: compounds binding labelled alpha-BTX control protein – biochemical, small-molecule microarray, Alexa647 label, 635/667 nm fluorescence, artefact control for SMM control protein annotation, profiling panel (AID 1117); details: alpha-BTX-A647 binding fluorescence, higher = more signal
Chain of Alpha-bungarotoxin (Bungarus multicinctus) (P60615 whole entry, looked up): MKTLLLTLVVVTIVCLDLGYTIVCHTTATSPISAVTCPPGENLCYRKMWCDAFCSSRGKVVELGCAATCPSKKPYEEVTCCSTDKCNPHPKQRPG

Chain of Left-right determination factor 2 (Homo sapiens) (O00292 whole entry, looked up): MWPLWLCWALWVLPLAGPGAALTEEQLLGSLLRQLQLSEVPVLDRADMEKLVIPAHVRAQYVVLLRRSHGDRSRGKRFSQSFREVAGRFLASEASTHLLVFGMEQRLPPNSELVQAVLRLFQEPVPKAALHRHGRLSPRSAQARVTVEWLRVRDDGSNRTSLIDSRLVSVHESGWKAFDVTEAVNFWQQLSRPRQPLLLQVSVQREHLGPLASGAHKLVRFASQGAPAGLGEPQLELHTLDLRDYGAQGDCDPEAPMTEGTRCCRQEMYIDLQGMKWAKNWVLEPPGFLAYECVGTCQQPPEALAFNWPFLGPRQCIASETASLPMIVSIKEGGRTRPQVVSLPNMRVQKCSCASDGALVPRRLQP
Chain of Torsin-1A-interacting protein 1 (Homo sapiens) (Q5JTV8 whole entry, looked up): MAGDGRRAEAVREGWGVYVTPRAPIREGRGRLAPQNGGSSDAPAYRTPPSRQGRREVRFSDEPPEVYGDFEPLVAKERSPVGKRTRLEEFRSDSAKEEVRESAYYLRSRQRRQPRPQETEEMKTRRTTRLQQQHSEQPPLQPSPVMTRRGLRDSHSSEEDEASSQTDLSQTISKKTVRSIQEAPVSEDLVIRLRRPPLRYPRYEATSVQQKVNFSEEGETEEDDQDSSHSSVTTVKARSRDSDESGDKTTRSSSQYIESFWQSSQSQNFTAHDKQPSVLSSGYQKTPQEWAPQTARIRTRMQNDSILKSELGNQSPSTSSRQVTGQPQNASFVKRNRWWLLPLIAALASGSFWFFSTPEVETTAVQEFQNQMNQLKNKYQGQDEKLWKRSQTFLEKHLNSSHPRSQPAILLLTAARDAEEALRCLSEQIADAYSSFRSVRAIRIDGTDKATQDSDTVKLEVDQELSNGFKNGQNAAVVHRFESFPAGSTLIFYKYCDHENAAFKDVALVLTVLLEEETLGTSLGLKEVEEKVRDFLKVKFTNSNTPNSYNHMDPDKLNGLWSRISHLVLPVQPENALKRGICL

SMILES	composite z-score [1]	z-score [2]	composite z-score [3]	composite z-score [4]	composite z-score [5]	composite z-score [6]	composite z-score [7]	composite z-score [8]	composite z-score [9]	composite z-score [10]
CCN(CC)c1ccc(N2CC=CC34O[C@@H]5C=CCOC(=O)[C@@H]5[C@H]3C(=O)N(CCCO)[C@@H]4C2=O)cc1 (stereo not given in full)	0.295	-0.427	-0.934	-1	0.319	-0.124	0.258	0.223	0.0016	-1.57
CC(C)C[C@@H]1NC(=O)[C@H]2C[C@@H](C(=O)NCCCCCCNC(=O)CS)[C@@H](c3ccc(O)cc3)N2C1=O	1.4	-1.13	0.719	1.56	0.858	-0.0718	-0.0362	-0.164	1.47	-0.827
N#Cc1ccc(C(O)C2C=CC3C(=O)N(c4ccccc4)C(=O)C3N2Nc2ccc([N+](=O)[O-])cc2)cc1 (stereo not given)	0.632	-1.2	0.0058	2.16	1.14	0.222	0.0434	0.595	1.69	1.96
C=CCNC(=O)[C@H]1[C@@H]2C(=O)O[C@@H](c3ccccc3)[C@@H](c3ccccc3)N2[C@@H](c2ccccc2OCCO)[C@]12C(=O)N(C(=O)OCCOC)c1ccccc12	1.11	-3.16	0.142	0.336	0.287	-0.124	0.0684	0.86	1.13	1.53
COc1cc2c(cc1O)C(c1ccc(CN3CCCC3)cc1)N(Cc1cccc(OC(F)(F)F)c1)CC2 (stereo not given)	0.743	-3.63	0.629	-0.0262	-0.664	-0.203	-0.0522	0.0583	0.62	1.61
C[N+](C)(C)CCCC[C@@H]1NC(=O)[C@H]2C[C@@H](C(=O)NCCCCCNC(=O)CS)[C@@H](c3ccc(O)cc3)N2C1=O	0.727	0.215	0.355	0.956	0.213	0.0101	-0.0553	-0.373	2.49	-0.256
CCOC(=O)C1=CC[C@@H](c2ccccc2)N(S(=O)(=O)c2ccc(C)cc2)[C@H]1C#N	0.894	-1.76	0.116	0.906	0.658	0.0044	-0.16	-0.59	1.03	-0.06
CC(=O)c1ccc(C(O)C2C=CC3C(=O)N(C)C(=O)C3N2NC(=O)OC(C)(C)C)cc1 (stereo not given)	0.955	-0.859	0.237	2.2	1.19	0.0279	0.207	1.7	0.486	2.12
COCCCNC(=O)[C@@H]1c2ccccc2C(=O)N(C2CCCCC2)[C@H]1c1ccc(CO)cc1	-0.093	-1.27	-1.22	-0.28	0.716	-0.124	-0.0769	-0.0633	1.25	-1.08
COCCOC(=O)N1C(=O)[C@@]2(c3cc(C#CCC(C(=O)OC)C(=O)OC)ccc31)[C@H](c1ccc(OCCO)cc1)N1[C@H](c3ccccc3)[C@H](c3ccccc3)OC(=O)[C@H]1[C@@H]2C(=O)N1CCCCCCC1	1.21	-0.735	1.13	2.57	1.53	0.816	2.6	3.08	3.22	2.32
CC1(C)OC[C@@]23C=C(Br)[C@@H](C[C@H]12)[C@@]1(CO1)C3=O	0.223	-1.33	0.841	0.0619	-0.866	0.0937	-0.0769	-0.132	0.0611	0.179
CCCCC=C[C@@H](NC(=O)c1ccc(C(F)(F)F)cc1)c1ccccc1	-0.297	-0.887	-0.636	-0.0968	0.382	-0.134	0.0022	0.278	-0.946	-1.07
C=CCN1C(=O)[C@]2(O[C@H](CCn3cc([C@H](O)c4ccccc4)nn3)[C@@H]([Si](C)(C)c3ccc(OC)cc3)[C@@H]2C)c2cc(N3C(=O)c4cccc5cccc3c45)ccc21	0.87	-4.4	-0.744	0.313	-0.58	-0.156	-0.0769	-0.0809	0.404	1.39
CC(C)C(=C=CC[C@@H](O)c1ccc(OCCO)cc1)CCO	0.0426	-0.283	-0.141	0.236	-0.421	-0.18	-0.237	-0.178	-0.117	0.441
C=CCC(OC(C)=O)[C@@H]1[C@@H](N(Cc2cc3ccccc3o2)C(=O)Cc2ccc(OC)cc2)c2cc(OCCCO)ccc2N1C(=O)Cc1ccc2ccccc2c1 (stereo not given in full)	-0.687	-0.739	-0.487	-0.197	0.191	-0.0704	0.0815	-0.0642	0.475	0.615
Cc1ccc(F)cc1S(=O)(=O)N[C@@H]1CCN(Cc2ccc3[nH]ccc3c2)C1	0.935	-4.03	0.292	-0.46	-0.754	-0.12	-0.0709	-0.295	0.144	0.431
CC(=O)n1cc(C(O)C2C=CC3C(=O)N(c4ccccc4)C(=O)C3N2Nc2ccccc2F)c2ccccc21 (stereo not given)	1.13	-0.159	-0.747	1.64	-0.494	-0.0566	0.0723	-0.305	0.488	0.403
NCCCC[C@@H]1NC(=O)[C@H]2C[C@@H](C(=O)NCc3ccc(F)cc3)[C@@H](c3ccc(O)cc3)N2C1=O	1.18	-0.0038	0.567	1.17	0.428	-0.0161	0.452	-0.171	2.33	1.26

SMILES	composite z-score [1]	z-score [2]	composite z-score [3]	composite z-score [4]	composite z-score [5]	composite z-score [6]	composite z-score [7]	composite z-score [8]	composite z-score [9]	composite z-score [10]
C[C@]1(C(=O)NCC(F)(F)F)c2ccccc2C(=O)N(Cc2ccc(OC(F)(F)F)cc2)[C@H]1c1ccc(CO)cc1	0.26	-1.11	-0.143	-0.0779	-0.373	-0.154	-0.0626	-0.519	-0.115	0.25
CC(C)CNC(=O)[C@@]1(C)c2ccccc2C(=O)N(Cc2cc(F)cc(C(F)(F)F)c2)[C@H]1c1ccc(CO)cc1	1.35	-0.732	0.0867	0.0765	0.0987	-0.17	0.0639	0.341	1.98	0.884
COc1ccc(C#Cc2ccc3c(c2)[C@]2(C(=O)N3)[C@H](C(=O)Nc3nc4ccccc4s3)[C@H]3C(=O)O[C@H](c4ccccc4)[C@H](c4ccccc4)N3[C@@H]2c2ccc(OCCO)cc2)cc1	0.801	-2.03	0.651	2.19	0.915	0.0377	0.337	0.302	2.08	1.75
COC(=O)[C@@]1(Cc2ccccc2)[C@@H]2[C@@H](CC(=O)[C@H]2CC(=O)C(=O)N(C)C)CN1C(=O)c1ccccc1	0.426	-0.96	-0.116	0.518	0.599	0.0078	-0.0322	0.859	1.38	0.43
COc1ccc(CCNC(=O)[C@@H]2c3ccccc3C(=O)N(CC34CC5CC(CC(C5)C3)C4)[C@H]2c2ccc(CO)cc2)cc1	1.29	-2.34	0.453	1.67	0.576	-0.0286	0.0381	-0.338	0.321	0.664
C=CCC(OC(C)=O)[C@@H]1[C@@H](N(Cc2cccc3ccccc23)C(=O)c2ccc(C)cc2)c2cc(OCCCO)ccc2N1C(=O)c1ccc2ccccc2n1 (stereo not given in full)	-0.139	-0.614	-0.0457	-0.388	-0.195	-0.147	-0.341	-0.555	0.482	1.46
CC(C)CNC(=O)[C@@H]1c2ccccc2C(=O)N(Cc2ccccc2Cl)[C@H]1c1ccc(CO)cc1	1.07	-0.249	-1.09	0.0642	-0.116	-0.244	-0.0813	-0.0769	1.69	-1.39
CCCCCCCCCCC(O)C1C=CC2C(=O)N(C)C(=O)C2N1N1CCCCC1 (stereo not given)	-0.469	-0.941	-2.49	-0.311	1.4	-0.196	0.0278	0.715	-0.428	-1.09
CCOC(=O)C[C@H]1[C@H](OC(=O)c2ccc(-c3ccccc3)cc2)[C@@H](NC(=O)CC(C)C)c2cc(OCCCO)ccc2N1C(=O)Cc1ccc(OC)cc1	0.157	-1.84	0.141	1.05	0.335	-0.0523	-0.2	-0.126	0.418	0.446
COCCOC(=O)N1C(=O)[C@@]2(c3cc(C#Cc4ccc(OC)cc4)ccc31)[C@H](c1ccc(OCCO)cc1)N1[C@H](c3ccccc3)[C@H](c3ccccc3)OC(=O)[C@H]1[C@@H]2C(=O)N1CCCCCCC1	1.35	-0.891	0.954	2.27	1.21	0.777	2.23	3.67	3.66	1.99
C=C(COC)/C(=C/C[C@H](OC(=O)c1ccncc1)c1cccc(OCCO)c1)c1cnc2ccccc2c1	-0.378	-1.56	0.791	0.697	-0.64	-0.0944	0.235	-0.145	0.756	3.02
O=C1OCCC=C[C@H]2OC34C=CCN(c5ccc(Cl)cc5)C(=O)[C@H]3N(CCO)C(=O)[C@@H]4C12 (stereo not given in full)	-0.646	0.318	-1.34	-0.585	-0.1	-0.239	-0.262	-0.274	-0.855	-0.957
CCCC[C@@H](O)C1=C(COC)Cn2c(=O)n(-c3ccccc3)c(=O)n2[C@H]1CO	-0.877	1.36	-0.1	-0.97	-0.694	-0.172	-0.2	0.474	0.0334	-0.115
CCCCCN1CC=CC23O[C@@H]4C=CCOC(=O)[C@@H]4[C@H]2C(=O)N(CCCCCO)[C@@H]3C1=O (stereo not given in full)	-0.678	-0.0591	-1.19	-0.511	-0.177	-0.209	-0.0035	-0.223	0.229	-0.724
C=CCC(OC(C)=O)[C@@H]1[C@@H](N(Cc2ccc(-c3ccccc3)cc2)C(=O)c2ccc(C)cc2)c2cc(OCCCO)ccc2N1C(=O)c1ccc2ccccc2c1 (stereo not given in full)	-0.129	-0.33	-0.103	0.0626	0.235	-0.0222	-0.17	-0.448	0.202	0.408
CN1C=C(C(=O)OCCS(C)(=O)=O)C(C(=O)OCCS(C)(=O)=O)=CC(CCCO)=CC1c1ccc(CN2CCCC2)cc1 (stereo not given)	1.45	-1.36	0.595	0.693	-0.551	-0.0087	0.261	0.827	0.51	0.745
COc1ccc(NC(=O)O[C@H]2[C@H](OC(=O)Nc3ccc4c(c3)OCO4)[C@H](OC(=O)Nc3ccc4c(c3)OCO4)[C@@H](OC)O[C@@H]2CO)cc1	1.08	0.0346	-0.0444	0.888	-0.958	-0.0643	0.0469	-0.147	0.94	0.425
